Consider 16 molecules from PubChem BioAssay (NCATS).

Experiment [1] is described as follows: Cellular Toxicity (caspase-3) HepG2 (AID 654).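 Further: cells exposed to compound for 16 hours before reading; 0% = DMSO alone and 100% = caspase signal from 100 µM tamoxifen.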 The method in brief:
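HepG2 cells (1500/well) in complete medium were treated with compounds for 16 hr at 37 °C. Caspase-3/7 activity was then read as luminescence from peptide-aminoluciferin cleavage. AC50 came from Hill fits, normalized to DMSO and 100 uM tamoxifen.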

Experiment [2] can be described thus: Cellular Toxicity (caspase-3) Jurkat (AID 655).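 Further: cells exposed to compound for 16 h at 37 °C before reading.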 Further: potency means the concentration at half of the fitted maximal effect. The method in brief:
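Jurkat cells (5000/well) in complete medium exposed 16 h at 37 C; caspase-3/7 activity read by Caspase-Glo luminescence after 20 min at room temperature. Normalized to DMSO and 100 uM tamoxifen; AC50 from Hill fits.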

The nature of experiment [3]: Cellular Toxicity (caspase-3) HUV-EC-C (AID 656).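 Further: 0% = DMSO basal and 100% = 100 µM tamoxifen.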 The essentials: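 HUV-EC-C cells (1000/well) in complete medium, compound-treated 16 h at 37 °C; caspase-3/7 activity read by Caspase-Glo 3/7 luminescence. Normalized to DMSO (basal) and 100 uM tamoxifen (100%); AC50 from Hill-equation concentration-response fits.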
Experiment [4] is described as follows: Cellular Toxicity (caspase-3) SHSY5Y (AID 657). The method in brief:
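SH-SY5Y human neuroblastoma cells, 1500/well, exposed to compound for 16 hours at 37 °C in complete medium. Caspase-3/7 activity read by Caspase-Glo luminescence after 1 hr at room temperature, normalized to DMSO and 10 uM staurosporine; AC50 from Hill fit.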

A short description of experiment [5]: Cellular Toxicity (caspase-3) BJ (AID 658). Further: potency means the concentration at half of the fitted maximal effect.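 On caspase-3 activation: 0% = DMSO basal and 100% = 10 µM staurosporine.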 The conditions noted are these: Potency: caspase-3 activation. The method in brief:
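Readout: Caspase-Glo 3/7 luminescence increase in BJ cells after 16 hr treatment at 37 °C. Staurosporine and tamoxifen served as positive controls; AC50 values came from Hill modelling of data normalized to DMSO and 10 uM staurosporine.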

Experiment [6] can be described thus: Cellular Toxicity (caspase-3) MRC-5 (AID 659). Further: potency means the concentration at half of the fitted maximal effect.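 On caspase-3 activation: 0% = DMSO basal and 100% = 10 µM staurosporine.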 Particulars: Potency: caspase-3 activation. The essentials:
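Concentration-dependent caspase 3/7 activation is measured in human normal lung fibroblasts (MRC-5) following 16-hour treatment. AC50 values come from standard Hill-equation modeling of luminescence normalized to DMSO and 10 uM staurosporine.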

Experiment [7] can be described thus: Cellular Toxicity (caspase-3) Mesangial (AID 660).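 Further: cells exposed to compound for 16 h before the caspase read.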 The essentials:
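Human renal glomerular mesangial cells (1000/well) were treated with compounds for 16 h at 37 °C in complete medium, then caspase 3/7 activity was read by Caspase-Glo luminescence. Data were normalized to DMSO and 100 uM tamoxifen; AC50 from Hill fits.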

The nature of experiment [8]: Cellular Toxicity (caspase-3) SK-N-SH (AID 661). Further: potency means the concentration at half of the fitted maximal effect.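 On caspase-3 activation: 0% = DMSO basal and 100% = 10 µM staurosporine.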 Particulars: SK-N-SH caspase-3 activation, qHTS; caspase-3 activation: at 91.7 µM (top of the series), DMSO as zero, staurosporine as full. The essentials: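 SK-N-SH human neuroblastoma cells (1500/well) were treated with compounds for 16 hr at 37 °C in complete medium; caspase 3/7 activity was read by Caspase-Glo luminescence. AC50 came from Hill fits of data normalized to DMSO and 10 uM staurosporine.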
On the technique in general: In qHTS, concentration-response curves come from the screen itself.

The nature of experiment [9]: Cellular Toxicity (caspase-3) H-4-II-E (AID 663).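 Further: cells exposed to compound for 16 hr before readout; 0% = DMSO basal and 100% = 100 µM tamoxifen.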 The essentials: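 Apoptosis induction is scored as increased luminescence from caspase 3/7 substrate cleavage in rat hepatoma H-4-II-E cells exposed to compound for 16 hr. Activity is scaled between DMSO and 100 uM tamoxifen.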
Experiment [10] can be described thus: Cellular Toxicity (caspase-3) Hek293 (AID 664).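 Further: cells exposed to compound for 16 h at 37 °C before readout.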 The essentials: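 HEK293 cells were exposed to compounds in complete medium for 16 hr at 37 °C, then caspase-3/7 activity was read by Caspase-Glo 3/7 luminescence after 20 min at room temperature. Data normalized to DMSO and 100 uM tamoxifen; AC50 from Hill fits.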

“And” between values parts separate entries of the source, which are not always exact repeats. Equal entries are not always repeated. Results filed as inconclusive are left out. The source made the active and inactive calls. The call rests on the fitted dose curve; in most records, active means well fitted curve in the direction sought with a large enough effect; inconclusive means small, poorly fitted or top-dose-only effect, or another doubt; inactive means no such curve, though single readings can be large; an effect the other way counts as inactive or inconclusive.

Consider `CC(C)CCON=O`, for which the molecule was called inactive in experiment [1], in experiment [3], in experiment [4], in experiment [7], in [9] and in [10]. Also, the Potency result in experiment [2], in experiment [5], in [6] and in experiment [8] was “inactive” throughout.

For `O=[N+]([O-])c1ccccc1`, the molecule was called inactive in experiment [1], in [3], in experiment [4], in experiment [7], in experiment [9] and in experiment [10]. Also, the Potency entry in experiment [2], in experiment [5], in experiment [6] and in experiment [8] was “inactive” throughout.

For `CCOC(=O)c1ccccc1C(=O)OCC`, the molecule was called inactive in [1], in [3], in experiment [4], in experiment [7], in experiment [9] and in experiment [10]. The Potency result in [2], in experiment [5], in [6] and in experiment [8] was “inactive” in each case.

As to `Oc1cc(Cl)c(Cl)cc1Cl`, the molecule was called inactive in experiment [1], in experiment [3], in experiment [4], in experiment [7], in experiment [9] and in experiment [10]. Moreover, the Potency result in [2], in experiment [5], in [6] and in experiment [8] was “inactive” in each case.

Regarding `O=CC=O`, the outcome in experiment [1], in experiment [3], in [4], in experiment [7], in experiment [9] and in experiment [10] was inactive. Also, the Potency result in [2], in [5], in experiment [6] and in experiment [8] was “inactive” throughout.

Regarding `[O]=[Cr](=[O])([OH])[O][Cr](=[O])(=[O])[OH]`, the call in experiment [1], in [7], in experiment [9] and in experiment [10] was inactive. Moreover, the Potency in experiment [2] is 31.6 µM (active); in experiment [5] it was 15.8 µM (active); in experiment [6], 20 µM (active) and 25.1 µM (active); in [8], 20 µM (active). In addition, in experiment [8], the caspase-3 activation was 80.2% (active).

Consider `Clc1ccccc1Cl`, for which the outcome in [1], in experiment [3], in experiment [4], in [7], in [9] and in [10] was inactive. Also, the Potency result in experiment [2], in [5], in [6] and in experiment [8] was “inactive” in each case.

In the case of `CC(C)(C)c1cc(O)ccc1O`, the outcome in experiment [1], in experiment [3], in experiment [4], in experiment [7], in experiment [9] and in [10] was inactive. For the same molecule, the Potency result in [2], in experiment [5], in [6] and in experiment [8] was “inactive” throughout.

On to `O=C1CCO1`, for which the molecule was classed as inactive in experiment [1], in experiment [3], in [4], in [7], in experiment [9] and in [10]. In addition, the Potency entry in experiment [2], in [5], in experiment [6] and in experiment [8] was “inactive” throughout.

Take `C[C@H]1CC[C@@H]2[C@@H](C)[C@H]3[C@H](C[C@H]4[C@@H]5CC=C6CC(O[C@@H]7O[C@H](CO)[C@H](O)[C@H](O[C@@H]8O[C@H](CO)[C@@H](O)[C@H](O)[C@H]8O)[C@H]7O[C@H]7O[C@@H](C)[C@H](O)[C@@H](O)[C@H]7O)CC[C@]6(C)[C@H]5CC[C@]34C)N2C1` (stereo partly drawn): the molecule was called inactive in experiment [1], in [3], in [4], in experiment [7], in experiment [9] and in [10]. The Potency result in experiment [2], in [5], in experiment [6] and in [8] was “inactive” in each case.

As for `O=[N+]([O-])c1ccc(F)c([N+](=O)[O-])c1`, the call in experiment [1], in experiment [3], in [4], in [7], in experiment [9] and in [10] was inactive. For the same molecule, the Potency result in experiment [2], in [5], in experiment [6] and in experiment [8] was “inactive” in each case.

Take `[O]=[Cd]`: the call in experiment [1], in [3], in experiment [4], in experiment [7], in experiment [9] and in [10] was inactive. The Potency entry in experiment [2], in [5], in experiment [6] and in [8] was “inactive” in each case.

`CC(C)Nc1ccc(Nc2ccccc2)cc1`: the call in experiment [1], in experiment [3], in [4], in [7] and in [10] was inactive. In addition, the Potency result in experiment [2], in experiment [5], in experiment [6] and in experiment [8] was “inactive” in each case.

As for `O=Cc1ccco1`, the call in experiment [1], in experiment [3], in experiment [4], in experiment [7], in [9] and in [10] was inactive. In addition, the Potency entry in [2], in experiment [5], in [6] and in [8] was “inactive” throughout.

For `C[C@]12CCC(=O)C[C@@H]1CC[C@@H]1[C@@H]2CC[C@]2(C)[C@@H](O)CC[C@@H]12`, the molecule was called inactive in experiment [1], in experiment [3], in [4], in experiment [7], in experiment [9] and in experiment [10]. The Potency entry in experiment [2], in experiment [5], in experiment [6] and in experiment [8] was “inactive” throughout.

Regarding `O=C1C=CC(=O)C=C1`, the call in experiment [1], in [3], in experiment [4], in experiment [7], in experiment [9] and in experiment [10] was inactive. Further, the Potency result in [2], in experiment [5], in [6] and in experiment [8] was “inactive” each time.
